Drawing on PubChem BioAssay (NCI), this text covers growth inhibition for 8 molecules.

A short description of assay [1]: NCI Yeast Anticancer Drug Screen. Data for the rad50 strain (AID 155).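 Note: 0% = growth of vehicle-only cultures of the same strain.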 The note with it: S. cerevisiae rad50 strain growth inhibition, active compounds read high. The procedure, abridged:
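Yeast carrying a defined DNA repair defect were exposed to test compounds, and growth was compared with vehicle-treated controls to give percent inhibition.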

Assay [2] can be described thus: NCI Yeast Anticancer Drug Screen. Data for the mec2-1 strain (AID 157). Particulars: S. cerevisiae mec2-1 strain, active compounds read high. In outline: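 Compounds were applied to mec2-1 yeast cells. Their growth was then compared with that of vehicle-treated cultures to give growth inhibition.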
Assay [3] in a line: NCI Yeast Anticancer Drug Screen. Data for the sgs1 mgt1 strain (AID 161).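 Note: 0% = growth of cultures given vehicle only.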 Particulars: S. cerevisiae sgs1 mgt1 strain, active compounds read high. In outline:
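Compounds are added to genetically altered yeast, and growth is compared with cultures given vehicle alone to give percent inhibition.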

Assay [4] in a line: NCI Yeast Anticancer Drug Screen. Data for the cln2 rad14 strain (AID 165).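 Note: 0% = growth equal to vehicle treated cultures.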 Particulars: S. cerevisiae cln2 rad14 strain, active compounds read high. In outline:
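Strain: cln2 rad14 yeast, altered in cell cycle control and DNA damage repair. Read-out: growth inhibition vs vehicle.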

A short description of assay [5]: NCI Yeast Anticancer Drug Screen. Data for the bub3 strain (AID 167). The note with it: S. cerevisiae bub3 mutant strain, active compounds read high. In outline:
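Compounds were applied to a genetically altered yeast strain carrying a cell-cycle control defect. Growth inhibition was scored against vehicle-treated controls.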

A short description of assay [6]: NCI Yeast Anticancer Drug Screen. Data for the mlh1 rad18 strain (AID 175). Particulars: S. cerevisiae mlh1 rad18 strain growth inhibition, active compounds read high. The procedure, abridged:
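A repair-deficient yeast strain is exposed to test compound, and growth is scored relative to vehicle-treated controls.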

Where [7] appears, read: at 5.0 µM (retest, dose inferred, filed as 0.5).
The mark [8] stands for this setting: at 50.0 µM (retest, dose inferred, filed as 5.0).

The panel holds about 79,000 compounds, 15% with a hit somewhere; the sample as a whole holds those more often. Values without a mark were called inactive. Calls of active or inactive are those of the source. Cut-off read from the data, not from the text of the source: active = growth inhibition above about 70%; inactive = the rest.

As for `CCC(C)c1cc([N+](=O)[O-])cc([N+](=O)[O-])c1O` (centres undefined), the growth inhibition in assay [1] (setting [7]) is -137%; in assay [1] (setting [8]) it was 39%; in assay [1] (at 50.0 µM), 79% (active); in assay [2] (setting [7]) it was -31%; in assay [2] (setting [8]), 24%; in assay [2] (at 50.0 µM), 66.2%. Also, the growth inhibition in assay [3] (setting [7]) was -50%; in assay [3] (setting [8]), 60%; in assay [3] (at 50.0 µM) it was 86% (active); in assay [4] (setting [7]), -9%; in assay [4] (setting [8]), 44%; in assay [4] (at 50.0 µM), 69.9%. In addition, the growth inhibition in assay [5] (setting [7]) was -58%; in assay [5] (setting [8]), 19%; in assay [5] (at 50.0 µM), 80.1% (active); in assay [6] (setting [7]) it was -123%; in assay [6] (setting [8]), 40%; in assay [6] (at 50.0 µM), 85.5% (active).

With `CCOP(=O)(OCC)/C(C#N)=C/c1cccc(Br)c1`, the growth inhibition is 19% in assay [1] (setting [7]); 88% (active) in assay [1] (setting [8]); 88.2% (active) in assay [1] (at 50.0 µM); -4% in assay [2] (setting [7]); 90% (active) in assay [2] (setting [8]); 87.2% (active) in assay [2] (at 50.0 µM). For the same molecule, the growth inhibition was 3% in assay [3] (setting [7]); 94% (active) in assay [3] (setting [8]); 85.3% (active) in assay [3] (at 50.0 µM); 24% in assay [4] (setting [7]); 91% (active) in assay [4] (setting [8]); 72.2% (active) in assay [4] (at 50.0 µM). The growth inhibition in assay [5] (setting [7]) is 5%; in assay [5] (setting [8]), 92% (active); in assay [5] (at 50.0 µM), 75.2% (active); in assay [6] (setting [7]), -3%; in assay [6] (setting [8]), 94% (active); in assay [6] (at 50.0 µM), 85.8% (active).

Regarding `CC(C)COP(=O)(OCC(C)C)C(=O)Nc1ccc(Cl)cc1`, the growth inhibition in assay [1] (setting [7]) is -1%; in assay [1] (setting [8]) it was 80% (active); in assay [1] (at 50.0 µM) it was 57.1%; in assay [2] (setting [7]) it was -19%; in assay [2] (setting [8]), 44%; in assay [2] (at 50.0 µM), 15.2%. Also, the growth inhibition in assay [3] (setting [7]) is 11%; in assay [3] (setting [8]), 89% (active); in assay [3] (at 50.0 µM), 24.9%; in assay [4] (setting [7]), 9%; in assay [4] (setting [8]) it was 49%; in assay [4] (at 50.0 µM), 22.6%. Moreover, the growth inhibition was -2% in assay [5] (setting [7]); 58% in assay [5] (setting [8]); 25.1% in assay [5] (at 50.0 µM); 2% in assay [6] (setting [7]); 79% (active) in assay [6] (setting [8]); 33.6% in assay [6] (at 50.0 µM).

On to `C[N+](C)=C1C=CC(=C2C=CSC=C2)C=C1`, for which the growth inhibition in assay [1] (setting [7]) is 22%; in assay [1] (setting [8]), 45%; in assay [1] (at 50.0 µM), 11.1%; in assay [2] (setting [7]) it was 27%; in assay [2] (setting [8]), 36%; in assay [2] (at 50.0 µM), 10.3%. Further, the growth inhibition is 20% in assay [3] (setting [7]); 46% in assay [3] (setting [8]); 59.8% in assay [3] (at 50.0 µM); 29% in assay [4] (setting [7]); 45% in assay [4] (setting [8]); 25% in assay [4] (at 50.0 µM). For the same molecule, the growth inhibition in assay [5] (setting [7]) was 17%; in assay [5] (setting [8]), 72% (active); in assay [5] (at 50.0 µM), 79.2% (active); in assay [6] (setting [7]), 26%; in assay [6] (setting [8]) it was 52%; in assay [6] (at 50.0 µM) it was 89.8% (active).

On to `CC(C)(C)[CH2][Hg][Cl]`, for which the growth inhibition in assay [1] (setting [7]) is 100% (active); in assay [1] (setting [8]), 100% (active); in assay [1] (at 50.0 µM), 99.7% (active); in assay [2] (setting [7]), 100% (active); in assay [2] (setting [8]) it was 100% (active); in assay [2] (at 50.0 µM), 99.5% (active). Moreover, the growth inhibition in assay [3] (setting [7]) is 100% (active); in assay [3] (setting [8]), 99% (active); in assay [3] (at 50.0 µM), 99.5% (active); in assay [4] (setting [7]), 100% (active); in assay [4] (setting [8]), 99% (active); in assay [4] (at 50.0 µM), 98.7% (active). Moreover, the growth inhibition is 100% (active) in assay [5] (setting [7]); 100% (active) in assay [5] (setting [8]); 99.5% (active) in assay [5] (at 50.0 µM); 99% (active) in assay [6] (setting [7]); 99% (active) in assay [6] (setting [8]); 99.5% (active) in assay [6] (at 50.0 µM).

`CC1C2C=CC1C(c1c3ccc(=O)c(O)c-3oc3c(O)c(O)ccc13)C2C(=O)O` (centres undefined): the growth inhibition in assay [1] (setting [7]) is 11%; in assay [1] (setting [8]) it was 33%; in assay [1] (at 50.0 µM), 17%; in assay [2] (setting [7]), -1%; in assay [2] (setting [8]) it was 10%; in assay [2] (at 50.0 µM) it was 47.8%. Besides, the growth inhibition in assay [3] (setting [7]) was 2%; in assay [3] (setting [8]), 33%; in assay [3] (at 50.0 µM), 53%; in assay [4] (setting [7]), -23%; in assay [4] (setting [8]), 0%; in assay [4] (at 50.0 µM) it was -35.2%. The growth inhibition in assay [5] (setting [7]) was 9%; in assay [5] (setting [8]), 37%; in assay [5] (at 50.0 µM), -8.35%; in assay [6] (setting [7]) it was 7%; in assay [6] (setting [8]), 35%; in assay [6] (at 50.0 µM), 8.3%.

Turning to `COC([CH2][Hg][n]1cnc2c1c(=O)n(C)c(=O)n2C)CN1C(=O)c2ccccc2S1(=O)=O` (centres undefined), the growth inhibition in assay [1] (setting [7]) was 9%; in assay [1] (setting [8]), 94% (active); in assay [1] (at 50.0 µM), 96.8% (active); in assay [2] (setting [7]), 20%; in assay [2] (setting [8]) it was 84% (active); in assay [2] (at 50.0 µM), 95.3% (active). The growth inhibition was -2% in assay [3] (setting [7]); 89% (active) in assay [3] (setting [8]); 87.7% (active) in assay [3] (at 50.0 µM); -11% in assay [4] (setting [7]); 69% in assay [4] (setting [8]); 87.2% (active) in assay [4] (at 50.0 µM). The growth inhibition in assay [5] (setting [7]) is -1%; in assay [5] (setting [8]) it was 89% (active); in assay [5] (at 50.0 µM), 95.1% (active); in assay [6] (setting [7]) it was -1%; in assay [6] (setting [8]) it was 95% (active); in assay [6] (at 50.0 µM), 97% (active).

For `O=P1(NCCCl)OC(c2ccccc2)=CCN1CCCl` (centres undefined), the growth inhibition in assay [1] (setting [7]) was -1%; in assay [1] (setting [8]), -1%; in assay [1] (at 50.0 µM) it was 97.9% (active); in assay [2] (setting [7]) it was -5%; in assay [2] (setting [8]) it was 6%; in assay [2] (at 50.0 µM), 94.1% (active). Further, the growth inhibition was 1% in assay [3] (setting [7]); -1% in assay [3] (setting [8]); 99% (active) in assay [3] (at 50.0 µM); -2% in assay [4] (setting [7]); 5% in assay [4] (setting [8]); 96% (active) in assay [4] (at 50.0 µM). The growth inhibition in assay [5] (setting [7]) was -2%; in assay [5] (setting [8]), -1%; in assay [5] (at 50.0 µM), 89.6% (active); in assay [6] (setting [7]) it was -3%; in assay [6] (setting [8]), 1%; in assay [6] (at 50.0 µM) it was 98.8% (active).
